Only a selection was taken, and hits are over-represented in it overall.
SF-1 inh: inhibitors of human SF-1, primary screen, cell-based, CHO-K1, Gal4-SF-1 LBD, luciferase luminescence; Steroidogenic factor 1 (Homo sapiens), Q13285; CHO-K1 Gal4-SF-1 LBD luciferase reporter; AID 525, 2006; hit rate 0.55% among 65,000; inhibition, % at 10 µM;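 active = inhibition above the mean inhibition of all tested compounds plus 3 SD, cut at about 48% in these data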
Target sequence (Q13285 whole entry, looked up, the tested form may be a part): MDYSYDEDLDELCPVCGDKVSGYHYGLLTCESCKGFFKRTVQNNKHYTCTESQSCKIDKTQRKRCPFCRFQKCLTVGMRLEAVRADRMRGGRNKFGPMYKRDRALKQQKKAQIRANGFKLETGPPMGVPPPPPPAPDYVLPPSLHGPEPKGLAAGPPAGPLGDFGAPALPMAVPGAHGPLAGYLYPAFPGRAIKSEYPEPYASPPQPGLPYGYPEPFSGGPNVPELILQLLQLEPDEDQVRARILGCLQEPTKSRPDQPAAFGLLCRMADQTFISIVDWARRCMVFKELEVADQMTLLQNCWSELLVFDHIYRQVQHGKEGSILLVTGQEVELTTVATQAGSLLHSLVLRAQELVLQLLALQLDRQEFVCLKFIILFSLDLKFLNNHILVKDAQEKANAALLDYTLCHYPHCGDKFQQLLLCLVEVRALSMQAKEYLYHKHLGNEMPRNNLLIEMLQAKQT
Of the large screens only hits and unclear results are named; the others gave an inactive call.

O=C(c1cccs1)N1CCn2c1nc1ccccc12	none
CC1(C)Cc2c(c(-c3ccccc3)nc(N3CCCC3)c2C(N)=O)CO1	none
O=C(c1ccc(C23CC4CC(CC(C4)C2)C3)o1)N1CCOCC1	none
CCOC(=O)CCNC(=O)Nc1ccc2nc(C)n(Cc3cccc(Cl)c3)c(=O)c2c1	none
Cc1nc2ccc(NC(=O)Cc3cccs3)cc2s1	none
COc1ccc(CC(=O)Nc2ccc(-c3nnc(-c4ccccc4)o3)cc2)cc1OC	SF-1 inh 77
CSc1nc(C)c2c(c1C#N)CCCC2	none
COc1ccc(-c2nnc(SCC(=O)c3cc(C)n(Cc4cccs4)c3C)o2)cc1	none
CC(C)c1ccc(NC(=O)C2CCCN(S(=O)(=O)c3cnc[nH]3)C2)cc1 (stereo not given)	none
CC(NC(=O)C1CCC(=O)N1Cc1ccc(F)cc1)c1ccc2c(c1)OCCO2 (stereo not given)	none
COc1cccc(OCCN2CCN(c3ncnc4c3cnn4-c3ccccc3)CC2)c1	none
COc1ccc(N2CCN(C(=O)CN3C(=O)C4CC=CCC4C3=O)CC2)cc1 (stereo not given)	none
CCC(=O)Nc1cccc(-c2nc3ccccc3c(=O)o2)c1	none
CCCCn1c2c(c(=O)n(C)c1=O)C(c1ccc(OC)cc1)N1CCCCCC1=N2 (stereo not given)	SF-1 inh 49
O=C(Cc1ccccc1)N(c1ccc(F)cc1)C1C=CS(=O)(=O)C1 (stereo not given)	none
CN(C)c1ccc(NC(=S)c2ccccn2)cc1	SF-1 inh 86
O=S(=O)(c1ccc(Cl)s1)N1CCN(C/C=C/c2ccccc2)CC1	none
Cc1ccccc1NC(=O)N1CCCC(c2nc(-c3ccc(C(C)C)cc3)no2)C1 (stereo not given)	SF-1 inh 51
COc1ccc(-c2noc(CCCC(=O)O)n2)cc1	SF-1 inh 57
CCN1C(=O)c2cccc3c(S(=O)(=O)NC(Cc4c[nH]c5ccccc45)C(=O)O)ccc1c23 (stereo not given)	none
Fc1ccc(OCc2nn3cnnc3s2)cc1	none
COc1ccc(S(=O)(=O)N(C)CC(=O)NC2CC2)cc1	none
O=C(Nc1ccc(F)c(F)c1)c1ccc2c(c1)OCO2	none
COc1ccc2nc(NC(=O)CN(c3ccc(C)cc3)S(=O)(=O)c3c(C)nn(C)c3C)sc2c1	none
CCCn1c(C)cc(C(=O)CN2C(=O)c3ccccc3C2=O)c1C	none
CC(=O)/C=C(\C)Nc1ccc(-c2cnc(-c3ccccc3)o2)cc1	none
CCN1C(=O)N(CN2CCOCC2)C2C1N(CN1CCOCC1)C(=O)N2CC (stereo not given)	none
COc1cc(C(=O)Nc2nnc(-c3sccc3C)s2)cc(OC)c1OC	none
COC(=O)C1=C(N)N(c2ccc(F)cc2)C2=C(C(=O)CCC2)C1c1ccc2c(c1)OCO2 (stereo not given)	none
COC(=O)c1cc(Br)c(=O)n(Cc2ccc3c(c2)OCO3)c1	none
COc1cccc(-n2nc(C(=O)O)c3ccccc3c2=O)c1	none
O=C(Nc1ccc(F)cc1)c1cccc2c1C(=O)N(Cc1ccccn1)C2	none
O=c1cc(CSc2nnc(-c3ccccc3)o2)c2ccccc2[nH]1	none
CC(C)CCn1c(CN2CCN(c3cccc(Cl)c3)CC2)nc2c1c(=O)n(C)c(=O)n2C	none
O=C(CN1CCOCC1)N(c1ccccc1)c1ccc2ccccc2c1	none
O=c1cc(O)nc2n1CCCS2	none
CCOC(=O)Cn1c(=O)oc2cc(S(=O)(=O)NCc3cccs3)ccc21	none
Cc1ccc(Cn2c(CN3CC(C)OC(C)C3)nc3c2c(=O)n(C)c(=O)n3C)cc1 (stereo not given)	none
O=C(Nc1ccccc1F)c1ccncc1	none
Oc1c(CN2CCOCC2)cc(COCc2ccccc2)c2cccnc12	SF-1 inh 73
CCN(CC)C(=O)Oc1ccccc1NC(C)=O	none
Cc1sc2nc3n(c(=O)c2c1C)Cc1ccccc1-3	none
CCOC(=O)CNc1c(N2CCN(c3ccccn3)CC2)c(=O)c1=O	none
CSC1=C(C#N)C(c2ccc(Cl)cc2)C2=C(CC(C)(C)CC2=O)N1 (stereo not given)	SF-1 inh 52
COc1ccc(Cl)cc1-n1c(=S)sc2c(=O)[nH]c(SCC(=O)NCC3CCCO3)nc21 (stereo not given)	none
O=C(CCCc1cccs1)Nc1nc2c(s1)CCCC2	none
CC(C)CCNC(=O)NC(=O)COc1ccccc1C#N	none
CN=c1scc(C)n1/N=C/c1ccc(O)cc1O	SF-1 inh 52
CCO/C=C/C(O)(CNC(=O)COc1ccccc1F)C(F)(F)F (stereo not given)	none
CCCC1C(c2ccc(OC)cc2)C(C#N)(C#N)C2(C#N)CC1(N)NC2=O (stereo not given)	none
Cc1ccc(NC(=O)c2ocnc2C)cc1Cl	none
CN(C)S(=O)(=O)c1ccc(NC(=O)c2ccccn2)cc1	none
Clc1ccc(-c2nnc(NC3=NCCCCC3)o2)cc1	SF-1 inh 58
Fc1ccc(-c2nnc(-c3ccc(Cl)cc3Cl)o2)cc1	none
O=c1[nH]c2c(s1)C=Nc1ccccc1N2	none
O=C(CCC1CCCC1)N1CCN(C(=O)COc2ccccc2)CC1	none
Cc1ccc(S(=O)(=O)N2CCN(C(=O)N3CCOCC3)C2C)cc1 (stereo not given)	none
